Measurements published in PubChem BioAssay AID488835 (Broad Institute, 2010).
The whole screen tested about 1,400 compounds, of which about 140 (10%) were called active.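 Rule for the calls: active = Half-maximal inhibitory dose from the fit at or below ten times the top valid tested dose; inconclusive = Invalid fit, or flat curve showing 30 to 70% inhibition; inactive = the rest.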 Not all results are given here. Entries with a potency or affinity are not part of this list.

Each compound was assayed against Lysine-specific demethylase 4C (Homo sapiens) (UniProt Q9H3R0) (assay: GASC-1 (JMJD2C) histone demethylase inhibitors, dose response, biochemical, DELFIA europium, cherry-picked samples (AID 488835;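 note: signal is the H3K9me2 demethylation product detected by a dimethyl-specific antibody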)). Settings: GST-JMJD2C(1-420), H3K9me3 demethylation; series mostly up to 6 µM.
Lysine-specific demethylase 4C (Homo sapiens), sequence (Q9H3R0 1-420 limits assumed): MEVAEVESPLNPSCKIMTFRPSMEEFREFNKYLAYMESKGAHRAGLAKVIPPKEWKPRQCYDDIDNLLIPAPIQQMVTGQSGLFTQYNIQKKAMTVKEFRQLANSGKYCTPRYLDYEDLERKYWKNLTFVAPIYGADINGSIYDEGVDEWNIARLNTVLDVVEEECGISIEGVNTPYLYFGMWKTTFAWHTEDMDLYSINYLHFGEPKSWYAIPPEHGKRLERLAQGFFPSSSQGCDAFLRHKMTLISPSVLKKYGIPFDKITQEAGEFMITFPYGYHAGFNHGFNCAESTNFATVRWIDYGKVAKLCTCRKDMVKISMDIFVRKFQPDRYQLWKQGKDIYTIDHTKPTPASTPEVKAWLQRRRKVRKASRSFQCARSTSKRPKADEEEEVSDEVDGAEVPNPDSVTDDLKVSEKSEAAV

outcome, inactive:
CC1Oc2ccccc2N(Cc2ccccc2Cl)C1=O (centres undefined)
CCOC(=O)C1=C(CSc2nc(-c3ccncc3)ccc2C#N)OC(N)=C(C#N)C1c1cccnc1 (centres undefined)
CCn1c(SCC(=O)NCC(=O)Nc2ccc(F)cc2)nnc1-c1ccncc1
Cc1nc2sc(C(c3cccc(F)c3)N3CCOCC3)c(O)n2n1 (centres undefined)
Cc1cc(=S)c2cccc(C)c2[nH]1
CC(C)CC1c2[nH]c3ccccc3c2CCN1C(=O)c1cnccn1 (centres undefined)
Cc1noc(C)c1S(=O)(=O)N(C)C[C@H]1Oc2c(cccc2N(C)C)C(=O)N([C@H](C)CO)C[C@@H]1C
CCOC(=O)c1c(C)[nH]c(C(=O)CN2CCOCC2)c1C
FC(F)(F)c1cccc(NCc2cn3cccnc3n2)c1
Cc1ccc(OCc2nnnn2-c2ccccc2)cc1
O=C(Nc1cccnc1)c1ccccc1Oc1ccccc1
Cc1nnc(N(C)C(=O)c2ccccn2)s1
CCOc1cc(NC(=S)NCCOC)c(OCC)cc1NC(=O)c1cccs1
O=C(COc1c(CO)cc(Br)cc1CO)NC1CCCc2ccccc21 (centres undefined)
CCOC(=O)N1CCN(C(=S)NC(C)(C)C)CC1
Cc1cccc(CN2CCC(Oc3ccc(C(=O)N4CCCC4)cc3)CC2)n1
CCOC(=O)c1c(S(=O)(=O)N2CCCC(C(=O)Nc3ccc(C)cn3)C2)c(C)n(C)c1C (centres undefined)
CCOC(=O)c1c(S(=O)(=O)NCC(=O)Nc2cccc(C)c2C)c(C)n(C)c1C
CCCCCCC(=O)N1CCN(c2cc3c(cc2F)c(=O)c(C(=O)O)cn3CC)CC1
c1csc(Cn2nnnc2CN2CCN(c3nc4ccccc4s3)CC2)c1
O=C(NCc1nnc(SCC(=O)N2CCCC2)o1)c1c(F)cccc1Cl
CCC(=O)Nc1cc2c(C)cc(=O)oc2cc1C
COc1ccc(C(=O)Nc2ncc3c(n2)CC(c2ccco2)CC3=O)cc1 (centres undefined)
O=C(Nc1ccc(-c2csc(Nc3ccc(Cl)cc3)n2)cc1)c1ccccc1
C[C@H]1CN([C@@H](C)CO)C(=O)c2cc(NC(=O)C3CCCCC3)ccc2O[C@H]1CN(C)S(=O)(=O)c1ccccc1
COC(=O)[C@]1(C)N[C@H](CN(C)S(=O)(=O)c2ccc(C)cc2)[C@@H]2C(=O)N(Cc3ccccc3)C(=O)[C@@H]21
O=c1oc2ccccc2c(O)c1C=NCc1ccccn1
Cc1ccc(Nc2nc3nonc3nc2N(C)C)cc1
O=C(CC(=O)N/N=C/c1c(F)cccc1Cl)NCc1ccccc1
